TF binding intensity data for 40 sequences are collected here from the supplement of paper PMC10681739.

The target in this assay is T1, ETS1 (UniProt P14921).
T1 sequence: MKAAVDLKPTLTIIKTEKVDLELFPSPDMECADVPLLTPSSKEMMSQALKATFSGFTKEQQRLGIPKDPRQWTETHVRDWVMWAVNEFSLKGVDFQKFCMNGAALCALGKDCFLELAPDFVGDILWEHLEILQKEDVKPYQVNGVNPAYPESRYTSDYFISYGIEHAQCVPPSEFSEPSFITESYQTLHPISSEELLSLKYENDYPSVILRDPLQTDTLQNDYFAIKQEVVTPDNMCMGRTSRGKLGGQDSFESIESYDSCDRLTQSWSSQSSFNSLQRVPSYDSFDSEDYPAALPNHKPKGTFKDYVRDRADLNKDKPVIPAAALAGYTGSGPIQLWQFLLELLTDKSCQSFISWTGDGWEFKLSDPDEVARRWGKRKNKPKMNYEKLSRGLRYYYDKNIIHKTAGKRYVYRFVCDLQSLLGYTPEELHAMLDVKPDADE
As to the kind of experiment: TF binding intensity (PBM fluorescence), negative control probe (arbitrary fluorescence units); higher = stronger binding. How it is done: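 gcPBM negative-control 36-bp genomic probes lacking TF binding sites. Each was incubated with recombinant human ETS1 or RUNX1 alone and detected by antibody fluorescence. Values are medians over replicate spots (4 spots for the ETS1-RUNX1 arrays, 3 for the ETS1-ETS1 array). The probes sit in constant array flanks that are not printed.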
“GTGTCTGCCTCATTGGCGAAGGCCAGCCTCTGAGCC (protein concentration 10 nM)” showed a TF binding intensity of 140. Next, “GTGTGTGAGCGTGTACCCACAATGTGTAACTTAATT (protein concentration 1 nM)”: 484; “TTCATAACGTTATACACCACAATGCTAAAAAAATGA (protein concentration 1 nM)”: 672; “ACTGCTTTTTCACACAGCATCTTAATTGGCCTGTTT (protein concentration 10 nM)”: 118.

Turning to “TAAATAAATAAACACTTTAGCACATTGACTTTAGAG (protein concentration 10 nM)”, the TF binding intensity was found to be 111. To “GGCTCCTATATTAAAATTGGTATTAGTAGACAATGT (protein concentration 10 nM)” belongs 131; to “GAAATCCAGGAGAAAAATGCAGGACAGTCAGAGTAA (protein concentration 10 nM)”, 106. Turning to “TAAGTATTAAGAGTTGCAACACTCTAATCAAGGATA (protein concentration 10 nM)”, the TF binding intensity came out at 102. Next, “GAACTAACGAGGTCACTGAGAAATTACAAAGTGTGA (protein concentration 10 nM)”: 107; “GTCCCCTCAAGGACCCCCAGTGCAGGTGAAAAACTG (protein concentration 10 nM)”: 174. Regarding “TTGGGACCAATTTGACCCACAAACCCTGAAAAAGAG (protein concentration 1 nM)”, the TF binding intensity was 497. Next, “ACCTCCCACTTGGCTCCCAGGTGGGTGCAGTGAGGC (protein concentration 10 nM)”: 155; “TATAAGGGGCTTTTCCCCTTTGGCTCAGCACTTCTC (protein concentration 10 nM)”: 116.

The sequence “GGGGAAAATGAGCACAGGTGTGAAGCAGATCACAGG (protein concentration 10 nM)” yielded a TF binding intensity of 170. To “TGCTCTAGAGATGTGATCGTCCTCATTTCATGAAGG (protein concentration 10 nM)” belongs 121; to “GTTAAGTACCTGAATGAGCACTGGACCAGAGCCGGG (protein concentration 10 nM)”, 106. To “GCCCTGAGACTTGCCTTGCAATGCCATGTTTGTGTA (protein concentration 10 nM)” belongs 125; to “GCCCATCATTGGAGTCCCTTGGGGGTATCTGGAGCA (protein concentration 10 nM)”, 161. Next, “AATCCAATGGGGTTTCTGTGTAATTAATAACATCTA (protein concentration 10 nM)”: 120; “ATGGCATACTAAGTAGCCACAACATGCAAGATGGAC (protein concentration 1 nM)”: 440; “GCTCGCCTACCCACTGATTGCCAGTGTCCTGGGTGA (protein concentration 10 nM)”: 107. “TCCTCAAAATTAAGGTGCGGTGCCAGGCGCAGTGGC (protein concentration 1 nM)” yielded a TF binding intensity of 374. As for “GATAGACATATAAAAACCACAAAAATCAAAACTGCA (protein concentration 1 nM)”, the TF binding intensity stood at 485. To “ACCTGGGTCTCTGACAGACACCCCAAACTTCAGTTC (protein concentration 10 nM)” belongs 102. “GAAATATGACAAAAAACCCCTATCCTATGATAAGTC (protein concentration 10 nM)” displayed a TF binding intensity of 146. Next, “CTTAGTTCAGTGTAAGGGGCCTGGTTGTTGGATTTT (protein concentration 10 nM)”: 119.

The sequence “GATGCTCTGATACGCGCTGAAAAGAAGTCAGGCTTC (protein concentration 10 nM)” gave a TF binding intensity of 134.

With “GCAGTGAGCTGAGATCACACCATTGCACTCCAGCCT (protein concentration 10 nM)”, the TF binding intensity was determined as 135. As to “ACCTGTGAATAGACTGACCAAATGCAAGCTGGACCA (protein concentration 10 nM)”, the TF binding intensity worked out at 111. The sequence “TCTCTCTGCTCTGTGAACTCTAGCTGTCTTGGCTTC (protein concentration 10 nM)” had a TF binding intensity of 142.

“ATGGCCAGTTCACAGTGAGCCAAAGTCCTCCTCACA (protein concentration 10 nM)” had a TF binding intensity of 94.5.

The sequence “TAGGTTCTAGCCTGCTTAGCTAGAGTTTAGTTTATT (protein concentration 10 nM)” showed a TF binding intensity of 110. To “GTCCCGGCTCGACTCAGTCCTCCAGCCGCCCGGGGA (protein concentration 10 nM)” belongs 120; to “TGGACTAACTCCATTGCCTTTGTATACATTGGTTTC (protein concentration 10 nM)”, 102.

Turning to “CCATTAGTTCATCTTACACTCTGCCCTTTAACGTGG (protein concentration 10 nM)”, the TF binding intensity was 127. Next, “AAGCCTGGAGTTGGGGTGGTGGGGTGAGAATCAGCC (protein concentration 10 nM)”: 170; “CAACGCAGACTACTAACCACTAGAGAATCCCAAGGC (protein concentration 1 nM)”: 485; “GCTATTTTCTCTGCTTGAACATACCGTGTACACACA (protein concentration 10 nM)”: 178.

Regarding “ACTCATTAGCAGTGAGCCACAAAGACTCTCTGGAAG (protein concentration 1 nM)”, the TF binding intensity was 359. As for “GAGGGTCCCGGCTCTGCCGCAGGCGGGCGGGGCAGA (protein concentration 1 nM)”, the TF binding intensity amounted to 339.
